Compound activity: PubChem BioAssay, National Center for Advancing Translational Sciences (NCATS)
This is a sample that favours compounds with a hit; in the whole collection about 8.8% have one here.
IL1B secr inh: qHTS for Inhibitors of Inflammasome Signaling: IL-1-beta AlphaLISA Primary Screen; hit rate 4.7% among 360,000; THP-1 LPS/ATP IL-1B secretion, AlphaLISA, 16 h; stronger effect = lower value; AID 743279, 2014; activity change, % at 57.5 µM; in the data active means activity change below about -50%; inconclusive means mostly about -30% to -49%
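THP-1 cells pretreated 1 hr with compounds (up to 57.5 uM final), then stimulated with LPS (250 ng/mL final) plus ATP (1.25 mM final); secreted IL-1B measured by AlphaLISA after 16 hr, decreased signal indicating inhibition.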
HT1080NT lethal: qHTS for induction of synthetic lethality in tumor cells producing 2HG: qHTS for the HT-1080-NT fibrosarcoma cell line; HT-1080-NT fibrosarcoma viability, CellTiter-Glo ATP luminescence, 48 h; Potency, µM (top dose mostly 46.1 µM), for the others: at the highest dose activity, negative = less viability, actives largely listed as cytotoxic; hit rate 1.6% among 360,000; AID 686970, 2013;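 further: NT is the 2HG producing partner of a matched IDH1 knockdown line; potency means the concentration at half of the fitted maximal effect; 0% = DMSO-treated cells and -100% = media-only wells without cells; nearly all actives have a fitted effect of over 55% in size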
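HT-1080-NT fibrosarcoma cells (2HG-overproducing), 750 cells/well in RPMI with 5% FBS, dosed after 2 h and incubated 48 h at 37C. CellTiter-Glo luminescence normalized to DMSO and no-cell wells; concentration-response curves fitted and classed.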
KB-3-1 tox: qHTS assay for MDR1-selective chemotherapeutics: Primary screen using the parental adenocarcinoma cell KB-3-1 | AID 1347075, 2019 | KB-3-1 viability, CellTiter-Glo ATP luminescence, 72 h | hit rate 1.4% among 400,000 | Potency, µM (titrated, usually from 46.1 µM), usual class: cytotoxic; further: potency means the concentration at half of the fitted maximal effect; nearly all actives have a fitted effect of over 60% in size
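Viability of parental KB-3-1 cells, measured by CellTiter-Glo luminescence, followed a 72 h incubation at 37 °C with pinned compounds in phenol-red-free DMEM containing 10% FBS.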
HT1080 IDH1KD tx: qHTS for induction of synthetic lethality in tumor cells producing 2HG: qHTS for the HT-1080-IDH1KD cell line; HT-1080 IDH1 knockdown viability, ATP luminescence, 48 h; Potency, µM (series often up to 46.1 µM), without a hit: at the highest dose activity, negative = toxicity, actives largely listed as cytotoxic; hit rate 2% among 360,000; AID 686971, 2013;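 further: potency means the concentration at half of the fitted maximal effect; 0% = DMSO wells and -100% = cell-free medium wells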
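Knockdown cells (IDH1KD HT-1080) received compounds 2 h after plating at 750 cells/well and were kept 48 h at 37 °C in 5% FBS RPMI. A CellTiter-Glo luminescence read gave % activity for curve fitting.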
KB-V1 MDR tox: qHTS assay for MDR1-selective chemotherapeutics: Primary screen using the drug-selected MDR subline cells KB-V1; KB-V1 MDR cells viability, CellTiter-Glo, 72 h; Potency, µM (series often up to 46.1 µM), usual class: cytotoxic; hit rate 3.4% among 400,000; AID 1347076, 2019; further: potency means the concentration at half of the fitted maximal effect; nearly all actives have a fitted effect of over 60% in size
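Following 72 h at 37 degrees C with compound, KB-V1 cell viability was read by CellTiter-Glo luminescence, medium being phenol-red-free DMEM plus 10% FBS; concentration-response parameters came from normalized, curve-fitted qHTS data.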
* = called active by the depositor; ! = repeats disagree; [ ] = remark or other dose. Unless noted, the call rests on the fitted dose curve; in most records, active means well fitted curve in the direction sought with a large enough effect; inconclusive means small, poorly fitted or top-dose-only effect, or another doubt; inactive means no such curve, though single readings can be large; an effect the other way counts as inactive or inconclusive. Unless noted, on the % scale 0 is the no-effect control and ±100 the full control effect.

What do the screens show for `Cc1[nH]n(-c2ccccc2)c(=O)c1C(c1ccccc1[N+](=O)[O-])C(C#N)C#N` (stereo not given)?
IL1B secr inh: -9.2; HT1080NT lethal: 2.1%; KB-3-1 tox: inactive; HT1080 IDH1KD tx: -13.2%; KB-V1 MDR tox: inactive

Results for CCNC(=O)c1ccc(C)c(-n2c(C)nc3cccnc32)c1 ?
KB-3-1 tox: inactive; KB-V1 MDR tox: inactive

Results for CCCn1c(/C=N/Nc2nc3ccccc3[nH]2)nc2ccccc21 ?
IL1B secr inh: -52.0*; HT1080NT lethal: inconclusive; KB-3-1 tox: inactive; HT1080 IDH1KD tx: inconclusive; KB-V1 MDR tox: inconclusive

What do the screens show for `CCOc1ccc(CCNC(=O)c2cc3c(-c4ccccc4F)nn(C)c3s2)cc1OCC`?
KB-3-1 tox: inconclusive; KB-V1 MDR tox: inactive

What do the screens show for `COc1cccc(-c2nn(C)c3sc(C(=O)NCc4ccc(OC)cc4OC)cc23)c1`?
KB-3-1 tox: inactive; KB-V1 MDR tox: inactive

How did O=C(NCC1CCCO1)c1cc2n(n1)C(C(F)(F)F)CC(c1ccc(F)cc1)N2 (stereo not given) do in these assays?
IL1B secr inh: -4.3; HT1080NT lethal: 2.1%; KB-3-1 tox: inactive; HT1080 IDH1KD tx: 8.3%; KB-V1 MDR tox: 20.6µM*

Results for Cc1ccc2sc(N3CCN(C(=O)C4COc5ccccc5O4)CC3)nc2c1C (stereo not given) ?
KB-3-1 tox: inconclusive; KB-V1 MDR tox: inactive

How did COc1ccc2nc3ccccc3nc2c1NC(=O)c1ccc(Cl)cc1Cl do in these assays?
IL1B secr inh: -8.0; HT1080NT lethal: 11.9%; KB-3-1 tox: inactive; HT1080 IDH1KD tx: -13.7%; KB-V1 MDR tox: inconclusive

Results for O=C(CCCCCNc1nc(=S)[nH]c2ccccc12)NCCc1ccc(Cl)cc1 ?
IL1B secr inh: -1.1; HT1080NT lethal: -9.6%; KB-3-1 tox: inactive; HT1080 IDH1KD tx: -4.0%; KB-V1 MDR tox: inactive

What do the screens show for `Cc1ncc(CO)c(/C=N/NC(=O)c2cc3c(s2)CCCC3)c1O`?
IL1B secr inh: 90.2; HT1080NT lethal: inconclusive; KB-3-1 tox: inconclusive; HT1080 IDH1KD tx: 2.59µM*; KB-V1 MDR tox: inconclusive

How did COc1ccc(-n2nc(C(=O)NCc3ccco3)c3ccccc3c2=O)cc1 do in these assays?
IL1B secr inh: 14.4; HT1080NT lethal: inconclusive; KB-3-1 tox: inactive; HT1080 IDH1KD tx: 10µM*; KB-V1 MDR tox: inactive

How did O=C(c1ccco1)N(Cc1ccco1)c1ccc(O)cc1 do in these assays?
IL1B secr inh: -105.8*; HT1080NT lethal: -0.1%; KB-3-1 tox: inactive; HT1080 IDH1KD tx: -1.4%; KB-V1 MDR tox: inactive

How did C=C1CCN(c2ccc(C(=O)NCc3ccc(C)cc3)cc2[N+](=O)[O-])CC1 do in these assays?
IL1B secr inh: -62.6*; HT1080NT lethal: -4.0%; KB-3-1 tox: inactive; HT1080 IDH1KD tx: -0.4%; KB-V1 MDR tox: inactive

What do the screens show for `O=C(c1ccccc1)c1cccc(NC(=O)c2ccc(Br)o2)c1`?
IL1B secr inh: -64.3*; HT1080NT lethal: -20.5%; KB-3-1 tox: inactive; HT1080 IDH1KD tx: -23.7%; KB-V1 MDR tox: inconclusive

What do the screens show for `CC1(C)CCCN(C(=O)c2ccc3c(c2NCCO)C(=O)c2ccccc2C3=O)C1`?
IL1B secr inh: -64.7*; HT1080NT lethal: -9.7%; KB-3-1 tox: inactive; HT1080 IDH1KD tx: -8.6%; KB-V1 MDR tox: inactive

Results for C/C(=N\NC(=O)c1cc(Br)ccc1O)c1ccccn1 ?
IL1B secr inh: -81.3*; HT1080NT lethal: inconclusive; KB-3-1 tox: inactive; HT1080 IDH1KD tx: inconclusive; KB-V1 MDR tox: inactive

Results for O=C(NCCCN1CCN(c2cccc(Cl)c2)CC1)c1nc(-c2ccncc2)no1 ?
IL1B secr inh: 7.7; HT1080NT lethal: -10.7%; KB-3-1 tox: inactive; HT1080 IDH1KD tx: -0.1%; KB-V1 MDR tox: 4.11µM*

How did COc1ccc(NC(=O)C2=C(C)Nc3nc(SCc4ccc(C)cc4C)nn3C2c2cccc(OC)c2OC)cc1 (stereo not given) do in these assays?
KB-3-1 tox: inactive; KB-V1 MDR tox: inactive

What do the screens show for `Cc1ccc(N2C(=O)CSC23C(=O)Nc2ccccc23)cc1F` (stereo not given)?
KB-3-1 tox: inactive; KB-V1 MDR tox: inactive

What do the screens show for `Cc1c(C(=O)Nc2c(F)cccc2F)sc2ncnc(N3CCN(c4ccccc4)CC3)c12`?
IL1B secr inh: -56.9*; HT1080NT lethal: -5.3%; KB-3-1 tox: inactive; HT1080 IDH1KD tx: inconclusive; KB-V1 MDR tox: inactive

Results for Cc1ccc2ncc(C(=O)NCc3ccccc3Cl)c(=O)n2c1 ?
KB-3-1 tox: inactive; KB-V1 MDR tox: inactive

How did Fc1ccc2nc(Nc3nc4c(F)cc(F)cc4s3)sc2c1 do in these assays?
IL1B secr inh: -60.8*; HT1080NT lethal: -7.3%; KB-3-1 tox: inconclusive; HT1080 IDH1KD tx: -7.3%; KB-V1 MDR tox: inconclusive

How did COC(=O)[C@]12CCCCC=C1N(Cc1ccc(Cl)cc1Cl)C(=O)[C@H](CC(=O)NCCc1ccccc1OC)C2 do in these assays?
IL1B secr inh: -61.0*; HT1080NT lethal: inconclusive; KB-3-1 tox: inconclusive; HT1080 IDH1KD tx: inconclusive; KB-V1 MDR tox: inconclusive

How did CC(C)OCCCNC(=S)N1CCC(C(=O)c2ccc(Cl)cc2)CC1 do in these assays?
IL1B secr inh: -12.0; HT1080NT lethal: -5.5%; KB-3-1 tox: inactive; HT1080 IDH1KD tx: inconclusive; KB-V1 MDR tox: 8.2µM*

Results for O=c1ccc(-c2ccccc2)nn1Cc1ccccc1 ?
IL1B secr inh: inconclusive; HT1080NT lethal: -0.8%; KB-3-1 tox: inactive; HT1080 IDH1KD tx: 11.7%; KB-V1 MDR tox: inactive

What do the screens show for `OC(c1ccc(F)c(F)c1)c1nc(-c2ccc3ccccc3c2)cs1` (stereo not given)?
IL1B secr inh: -10.7; HT1080NT lethal: inconclusive; KB-3-1 tox: inactive; HT1080 IDH1KD tx: inconclusive; KB-V1 MDR tox: inactive

How did CN1CCN(NC(=O)c2ccc(Br)s2)CC1 do in these assays?
IL1B secr inh: 0.0; HT1080NT lethal: 5.7%; KB-3-1 tox: inactive; HT1080 IDH1KD tx: -0.4%; KB-V1 MDR tox: inactive

What do the screens show for `CCC1=Nc2cc(C(=O)NC3CCC(C)CC3)ccc2Sc2ccc(C)cc21` (stereo not given)?
KB-3-1 tox: 4.61µM*; KB-V1 MDR tox: 4.11µM*

What do the screens show for `CSc1nc(N2CCOCC2)c2c3c(sc2n1)CCC3`?
IL1B secr inh: 3.8; HT1080NT lethal: -16.5%; KB-3-1 tox: inactive; HT1080 IDH1KD tx: -2.7%[9.24 µM]; KB-V1 MDR tox: inactive
